Source: the supplement of paper PMC10849652
Of roughly 8,800 targets only a part is listed; those with a hit were picked by preference. About 0.5% of all pairs of compound and target were hits.

Tests used:
Assay in all cases: log2 fold change, soluble protein after heating vs DMSO (PISA); higher = thermal stabilisation; K562 lysate, 10 uM; active = over 0.2 and 3.5 SD of the protein, either way, in both replicates (recomputed)
erlotinib = compound: C#Cc1cccc(Nc2ncnc3cc(OCCOC)c(OCCOC)cc23)c1 [erlotinib]
In short: (§1)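 Soluble protein was defined as the supernatant remaining after 21,000xg for 90 min, following pooling of heated aliquots and adjustment to 0.5% NP-40 at 4°C. Before that, crude K562 extract at 1 mg/mL protein in PBS pH 7.4 with 1 mM MgCl2 was treated with 10 μM compound for 30 min and heated for 3 min across 48°C-58°C. Quantification used TMTpro 16plex LC-MS/MS with channel sums equalised, and values are log-two fold changes in thermal stability relative to solvent controls from duplicates.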

[1] = compound: C/C(=N\NC(=O)C1=CC(=CC=C1)S(=O)(=O)N2CCOCC2)/C3=C(C=CC(=C3)Cl)O
In short: as §1

[2] = compound: C1=CC(=CC=C1C2=NC3=C(N2)C=C(C=C3)C(=O)N)OC4=CC=C(C=C4)Cl
In short: as §1

[3] = compound: C1=CC2=C(C=CC(=C2)/C=C\3/C(=O)NC(=NCC4=CC=CS4)S3)N=C1
In short: as §1

[4] = compound: C1=CC2=NC=CN=C2C=C1/C=C/3\C(=O)NC(=O)S3
In short: as §1

[5] = compound: C1=CC=C(C=C1)C2=NC(=C(N2)C3=CC=NC=C3)C4=CC(=C(C=C4)Cl)O
In short: as §1

[6] = compound: C1=CC=C2C(=C1)C3=NNC4=CC=CC(=C43)C2=O
In short: as §1

[7] = compound: C1CCN(C1)C(=O)NC2=CC=CC(=C2)NC3=NC=C(C(=N3)NCCC4=CN=CN4)Br
In short: as §1

[8] = compound: C1CN(CCC1(CC2=CC=C(C=C2)Cl)N)C3=NC=NC4=C3C=CN4
In short: as §1

IRAK-1-4 Inhibitor I = compound: C1COCCN1CCN2C3=CC=CC=C3N=C2NC(=O)C4=CC(=CC=C4)[N+](=O)[O-] [IRAK-1-4 Inhibitor I]
In short: as §1

Measured: log2 fold change

ARHGEF2 (UniProt Q92974)
Sequence of UniProt Q92974 (Q92974 whole entry, looked up): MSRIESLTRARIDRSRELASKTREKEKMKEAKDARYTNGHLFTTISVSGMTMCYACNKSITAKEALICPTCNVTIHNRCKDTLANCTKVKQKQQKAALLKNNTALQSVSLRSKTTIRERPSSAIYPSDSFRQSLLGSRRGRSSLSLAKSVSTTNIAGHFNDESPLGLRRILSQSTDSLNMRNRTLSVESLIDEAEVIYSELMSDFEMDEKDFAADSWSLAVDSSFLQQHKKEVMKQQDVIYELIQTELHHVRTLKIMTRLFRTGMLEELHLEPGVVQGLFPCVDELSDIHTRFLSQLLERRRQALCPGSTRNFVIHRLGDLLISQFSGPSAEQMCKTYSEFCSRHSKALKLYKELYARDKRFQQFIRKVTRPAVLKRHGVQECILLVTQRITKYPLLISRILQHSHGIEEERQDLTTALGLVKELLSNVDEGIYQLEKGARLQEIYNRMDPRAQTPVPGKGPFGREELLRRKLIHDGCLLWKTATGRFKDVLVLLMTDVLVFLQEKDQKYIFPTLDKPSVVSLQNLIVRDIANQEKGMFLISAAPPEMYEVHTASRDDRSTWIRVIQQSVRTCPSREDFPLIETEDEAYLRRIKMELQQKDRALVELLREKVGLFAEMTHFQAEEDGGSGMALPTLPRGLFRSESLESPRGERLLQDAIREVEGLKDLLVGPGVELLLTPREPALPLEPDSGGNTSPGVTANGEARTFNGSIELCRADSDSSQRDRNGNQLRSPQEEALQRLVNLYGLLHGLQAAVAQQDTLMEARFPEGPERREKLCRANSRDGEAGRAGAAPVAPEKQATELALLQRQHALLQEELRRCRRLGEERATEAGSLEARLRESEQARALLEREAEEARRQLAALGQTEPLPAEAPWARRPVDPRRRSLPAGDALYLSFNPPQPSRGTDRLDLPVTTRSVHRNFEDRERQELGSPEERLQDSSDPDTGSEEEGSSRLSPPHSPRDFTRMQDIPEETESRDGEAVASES
inactive: erlotinib -0.006 | [1] -0.041 | [2] -0.014 | [3] -0.017 | [4] 0.002 | [5] 0.039 | [6] -0.007 | [7] -0.051 | [8] -0.018 | IRAK-1-4 Inhibitor I -0.005

ARFGAP1 (UniProt Q8N6T3)
inactive: erlotinib -0.028 | [1] -0.209 | [2] -0.025 | [3] 0.005 | [4] 0.029 | [5] -0.039 | [6] -0.025 | [7] -0.018 | [8] 0.002 | IRAK-1-4 Inhibitor I 0.038

AGL (UniProt P35573)
inactive: erlotinib 0.007 | [1] 0.002 | [2] 0.003 | [3] -0.021 | [4] -0.01 | [5] 0.008 | [6] -0.035 | [7] -0.017 | [8] -0.006 | IRAK-1-4 Inhibitor I 0.001

ACOX1 isoform 2 (UniProt Q15067)
Sequence of UniProt Q15067 (Q15067 whole entry, looked up): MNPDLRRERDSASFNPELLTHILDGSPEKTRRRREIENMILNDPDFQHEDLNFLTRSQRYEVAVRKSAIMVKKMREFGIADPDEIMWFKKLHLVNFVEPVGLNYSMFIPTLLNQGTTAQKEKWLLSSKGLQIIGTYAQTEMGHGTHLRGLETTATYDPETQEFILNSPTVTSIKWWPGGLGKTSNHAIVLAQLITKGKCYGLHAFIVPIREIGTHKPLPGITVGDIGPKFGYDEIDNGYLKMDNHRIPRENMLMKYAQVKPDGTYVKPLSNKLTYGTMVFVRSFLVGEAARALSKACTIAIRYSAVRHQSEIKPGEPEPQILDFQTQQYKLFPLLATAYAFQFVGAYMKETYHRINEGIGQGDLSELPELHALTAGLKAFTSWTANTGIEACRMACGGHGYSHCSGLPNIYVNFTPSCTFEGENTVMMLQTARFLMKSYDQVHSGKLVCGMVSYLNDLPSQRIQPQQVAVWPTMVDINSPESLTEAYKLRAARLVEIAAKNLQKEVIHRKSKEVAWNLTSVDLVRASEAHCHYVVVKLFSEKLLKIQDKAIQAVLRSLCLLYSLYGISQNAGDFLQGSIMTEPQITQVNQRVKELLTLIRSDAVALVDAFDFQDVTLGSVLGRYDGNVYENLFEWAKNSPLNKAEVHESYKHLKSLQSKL
inactive: erlotinib -0.01 | [1] -0.023 | [2] 0.007 | [3] 0.007 | [4] 0.01 | [5] 0.011 | [6] -0.017 | [7] -0.007 | [8] 0.024 | IRAK-1-4 Inhibitor I 0.081

ARAF (UniProt P10398)
Sequence of UniProt P10398 (P10398 whole entry, looked up): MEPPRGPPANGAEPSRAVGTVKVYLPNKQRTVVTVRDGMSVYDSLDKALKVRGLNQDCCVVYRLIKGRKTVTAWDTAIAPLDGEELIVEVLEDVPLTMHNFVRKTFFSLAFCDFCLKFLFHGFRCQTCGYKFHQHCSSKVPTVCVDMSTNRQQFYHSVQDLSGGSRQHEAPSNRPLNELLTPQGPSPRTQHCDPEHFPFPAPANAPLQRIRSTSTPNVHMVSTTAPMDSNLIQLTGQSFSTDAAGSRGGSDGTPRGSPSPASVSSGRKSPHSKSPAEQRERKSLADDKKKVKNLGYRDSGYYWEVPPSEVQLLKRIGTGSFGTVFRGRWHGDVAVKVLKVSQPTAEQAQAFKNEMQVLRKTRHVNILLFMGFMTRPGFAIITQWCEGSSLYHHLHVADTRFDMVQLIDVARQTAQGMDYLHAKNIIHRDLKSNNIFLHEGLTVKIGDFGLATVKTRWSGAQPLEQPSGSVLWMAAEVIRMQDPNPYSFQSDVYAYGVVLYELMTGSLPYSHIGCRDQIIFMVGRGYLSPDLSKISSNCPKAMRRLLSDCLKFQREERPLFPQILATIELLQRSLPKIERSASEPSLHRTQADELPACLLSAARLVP
inactive: erlotinib -0.002 | [1] -0.129 | [2] -0.018 | [3] 0.014 | [4] -0.046 | [5] 0.067 | [6] 0.03 | [7] 0.012 | [8] -0.049 | IRAK-1-4 Inhibitor I -0.02

ANXA1 (UniProt P04083)
inactive: erlotinib -0.012 | [1] 0.013 | [2] 0.015 | [3] 0.014 | [4] -0.009 | [5] -0.008 | [6] -0.021 | [7] 0.003 | [8] 0.016 | IRAK-1-4 Inhibitor I -0.013

ACIN1 isoform 5 (UniProt Q9UKV3)
inactive: erlotinib -0.011 | [1] -0.025 | [2] -0.023 | [3] -0.028 | [4] -0.037 | [5] 0.001 | [6] -0.001 | [7] -0.006 | [8] -0.007 | IRAK-1-4 Inhibitor I -0.006

ADD1 isoform 3 (UniProt P35611)
Sequence of UniProt P35611 (P35611 whole entry, looked up): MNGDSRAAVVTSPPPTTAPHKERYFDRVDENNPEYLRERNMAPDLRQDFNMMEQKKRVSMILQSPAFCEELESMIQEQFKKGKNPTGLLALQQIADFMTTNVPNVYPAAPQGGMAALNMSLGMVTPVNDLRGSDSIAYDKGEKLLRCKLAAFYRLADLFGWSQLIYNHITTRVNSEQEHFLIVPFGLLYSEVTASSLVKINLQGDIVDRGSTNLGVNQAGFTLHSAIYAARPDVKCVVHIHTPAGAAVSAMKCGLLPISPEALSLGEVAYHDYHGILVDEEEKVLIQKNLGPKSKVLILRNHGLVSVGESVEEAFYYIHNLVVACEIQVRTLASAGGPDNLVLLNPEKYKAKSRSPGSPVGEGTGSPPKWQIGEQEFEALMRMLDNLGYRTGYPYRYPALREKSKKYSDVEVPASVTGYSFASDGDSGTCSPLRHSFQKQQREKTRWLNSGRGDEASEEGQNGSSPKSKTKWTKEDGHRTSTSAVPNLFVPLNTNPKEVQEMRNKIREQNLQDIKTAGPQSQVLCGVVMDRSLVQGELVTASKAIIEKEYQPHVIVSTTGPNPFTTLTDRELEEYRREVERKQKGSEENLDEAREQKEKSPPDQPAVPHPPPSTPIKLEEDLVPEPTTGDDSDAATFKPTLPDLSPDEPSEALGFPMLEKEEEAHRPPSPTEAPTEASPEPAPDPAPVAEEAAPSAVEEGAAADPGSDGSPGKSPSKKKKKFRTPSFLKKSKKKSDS
inactive: erlotinib -0.027 | [1] 0 | [2] 0.033 | [3] 0.011 | [4] -0.01 | [5] -0.004 | [6] 0.011 | [7] -0.015 | [8] -0.014 | IRAK-1-4 Inhibitor I -0.021

ACIN1 (UniProt E7EQT4)
inactive: erlotinib 0.001 | [1] -0.16 | [2] 0 | [3] 0.05 | [4] -0.027 | [5] -0.057 | [6] -0.009 | [7] 0.008 | [8] -0.027 | IRAK-1-4 Inhibitor I 0.012

APEX1 (UniProt P27695)
inactive: erlotinib 0.026 | [1] 0.011 | [2] -0.011 | [3] 0.016 | [4] 0 | [5] 0.004 | [6] -0.072 | [7] 0 | [8] 0.003 | IRAK-1-4 Inhibitor I -0.007

ACSL1 (UniProt P33121)
inactive: erlotinib 0.02 | [1] -0.104 | [2] -0.153 | [3] 0.086 | [4] 0.051 | [5] 0.025 | [6] -0.04 | [7] 0.009 | [8] 0.012 | IRAK-1-4 Inhibitor I 0.022

ARHGAP21 (UniProt Q5T5U3)
Sequence of UniProt Q5T5U3 (Q5T5U3 whole entry, looked up): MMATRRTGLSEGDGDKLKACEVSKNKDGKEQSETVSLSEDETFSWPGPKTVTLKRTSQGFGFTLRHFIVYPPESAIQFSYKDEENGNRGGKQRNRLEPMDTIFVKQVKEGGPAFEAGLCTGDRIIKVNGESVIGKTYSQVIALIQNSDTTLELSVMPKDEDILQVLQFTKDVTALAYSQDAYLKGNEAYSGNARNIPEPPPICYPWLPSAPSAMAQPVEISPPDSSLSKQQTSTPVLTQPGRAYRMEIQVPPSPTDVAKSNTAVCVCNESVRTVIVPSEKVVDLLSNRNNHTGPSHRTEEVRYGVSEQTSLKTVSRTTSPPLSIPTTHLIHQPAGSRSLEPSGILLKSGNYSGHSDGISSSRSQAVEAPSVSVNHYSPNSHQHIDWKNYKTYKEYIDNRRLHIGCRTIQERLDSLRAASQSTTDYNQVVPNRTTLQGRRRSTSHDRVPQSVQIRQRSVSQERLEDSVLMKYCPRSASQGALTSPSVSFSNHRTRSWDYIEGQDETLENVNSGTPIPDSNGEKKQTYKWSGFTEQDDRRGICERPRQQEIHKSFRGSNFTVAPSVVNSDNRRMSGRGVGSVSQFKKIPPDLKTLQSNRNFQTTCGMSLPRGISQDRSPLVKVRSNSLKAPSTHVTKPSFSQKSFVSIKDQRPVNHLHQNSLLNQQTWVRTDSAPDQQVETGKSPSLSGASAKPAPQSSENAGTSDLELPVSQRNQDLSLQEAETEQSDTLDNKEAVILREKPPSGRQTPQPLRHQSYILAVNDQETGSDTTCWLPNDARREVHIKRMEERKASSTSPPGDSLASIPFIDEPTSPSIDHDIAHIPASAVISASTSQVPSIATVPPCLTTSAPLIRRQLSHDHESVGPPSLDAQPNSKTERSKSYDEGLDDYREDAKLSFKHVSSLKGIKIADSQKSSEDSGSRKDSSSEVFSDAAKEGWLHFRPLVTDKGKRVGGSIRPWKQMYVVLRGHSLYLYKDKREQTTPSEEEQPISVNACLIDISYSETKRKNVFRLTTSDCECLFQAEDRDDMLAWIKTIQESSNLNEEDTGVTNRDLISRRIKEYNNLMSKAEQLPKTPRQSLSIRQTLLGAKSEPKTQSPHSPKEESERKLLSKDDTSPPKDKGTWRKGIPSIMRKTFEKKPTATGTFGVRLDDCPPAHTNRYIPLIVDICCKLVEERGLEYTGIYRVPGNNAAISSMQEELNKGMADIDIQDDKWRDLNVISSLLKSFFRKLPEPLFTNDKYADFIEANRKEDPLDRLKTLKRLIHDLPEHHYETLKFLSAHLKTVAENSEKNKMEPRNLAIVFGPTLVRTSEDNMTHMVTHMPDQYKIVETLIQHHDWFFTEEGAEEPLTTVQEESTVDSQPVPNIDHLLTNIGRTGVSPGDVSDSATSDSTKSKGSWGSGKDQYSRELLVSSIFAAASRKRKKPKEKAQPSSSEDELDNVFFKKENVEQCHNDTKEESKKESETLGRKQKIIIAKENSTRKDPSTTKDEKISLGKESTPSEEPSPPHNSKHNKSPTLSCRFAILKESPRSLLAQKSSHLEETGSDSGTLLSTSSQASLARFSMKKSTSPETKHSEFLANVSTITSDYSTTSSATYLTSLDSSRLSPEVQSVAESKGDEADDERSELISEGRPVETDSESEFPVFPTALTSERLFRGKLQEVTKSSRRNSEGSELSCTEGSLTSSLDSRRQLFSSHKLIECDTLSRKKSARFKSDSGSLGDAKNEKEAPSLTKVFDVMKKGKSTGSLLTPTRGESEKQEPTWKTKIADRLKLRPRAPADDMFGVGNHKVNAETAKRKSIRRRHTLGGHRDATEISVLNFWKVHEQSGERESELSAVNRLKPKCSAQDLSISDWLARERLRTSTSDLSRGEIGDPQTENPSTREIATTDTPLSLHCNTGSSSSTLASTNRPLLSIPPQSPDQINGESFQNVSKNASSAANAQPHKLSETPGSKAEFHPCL
inactive: erlotinib -0.013 | [1] -0.182 | [2] -0.025 | [3] -0.098 | [4] -0.214 | [5] -0.018 | [6] -0.137 | [7] -0.118 | [8] -0.018 | IRAK-1-4 Inhibitor I 0.056

AARS2 (UniProt Q5JTZ9)
inactive: erlotinib 0.013 | [1] -0.047 | [2] -0.05 | [3] 0.004 | [4] -0.013 | [5] 0.005 | [6] -0.026 | [7] -0.008 | [8] 0.038 | IRAK-1-4 Inhibitor I -0.024

ARAP1 (UniProt Q96P48)
inactive: erlotinib 0.003 | [1] -0.164 | [2] -0.041 | [3] 0.024 | [4] 0.022 | [5] 0.022 | [6] 0.013 | [7] -0.01 | [8] -0.007 | IRAK-1-4 Inhibitor I 0.008
